Assay outcomes (PubChem)
An excerpt weighted towards active compounds, which were near 8.1% of everything screened.
MCF10A rereplic = A quantitative high throughput screen for small molecules that induce DNA re-replication in MCF 10a normal breast cells; MCF 10A DNA re-replication, Hoechst nuclear intensity, 48 h; 2.9% of 350,000 active; Potency, µM (highest dose often 46.1 µM), usual class: activators; also: nearly all actives have a fitted effect of over 50% in size
SW480 rerep = A quantitative high throughput screen for small molecules that induce DNA re-replication in SW480 colon adenocarcinoma cells; SW480 DNA re-replication, Hoechst DNA content imaging, 48 h; Potency, µM (series often up to 46.1 µM), actives largely listed as activators; 1.8% of 340,000 active; AID 624297, 2012; also: nearly all actives have a fitted effect of over 55% in size
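Readout is total intensity of Hoechst-stained nuclei, excited at 405 nm and collected at 500-530 nm. Compound treatment lasted 48 hr at 37 C in 5% CO2 before staining.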
KB-3-1 cytotox = qHTS assay for MDR1-selective chemotherapeutics: Primary screen using the parental adenocarcinoma cell KB-3-1; KB-3-1 viability, CellTiter-Glo ATP luminescence, 72 h; Potency, µM (highest dose often 46.1 µM), usual class: cytotoxic; 1.4% of 400,000 active; also: nearly all actives have a fitted effect of over 60% in size
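KB-3-1 cells, DMEM (no phenol red) + 10% FBS; compound by pin transfer, 72 h, 37 °C. Readout: CellTiter-Glo luminescence after 10 min. Data normalized, curve-fitted.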
ELG1 repair inh = qHTS screen for small molecules that inhibit ELG1-dependent DNA repair in human embryonic kidney (HEK293T) cells expressing luciferase-tagged ELG1 | Potency, µM (doses to about 46.1 µM), most hits filed as inhibitors | 2.3% of 330,000 active | HEK293T ELG1-luciferase reporter, luminescence, 16 h; DNA damage induced by 5-fluorouridine | AID 504467, 2011; also: nearly all actives have a fitted effect of over 55% in size
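In this reporter screen, reduction of luminescence relative to DMSO vehicle indicated activity. Compounds and 5-fluorouridine were added together to 2,000 cells per well, incubated for 16 hr at 37 °C, then developed with ONE-Glo.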
KB-V1 cytotox = qHTS assay for MDR1-selective chemotherapeutics: Primary screen using the drug-selected MDR subline cells KB-V1 | KB-V1 MDR cells viability, CellTiter-Glo, 72 h | Potency, µM (top dose mostly 46.1 µM), most hits filed as cytotoxic | 3.4% of 400,000 active | AID 1347076, 2019; also: nearly all actives have a fitted effect of over 60% in size
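qHTS viability screen in drug-selected KB-V1 MDR cells: 72 h compound treatment at 37 degrees C, ATP luminescence end point.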
Hits are given with their value; . = inactive; ? = inconclusive; / = no result shown; [ ] = dose if it differs, or a comment. Calls follow the shape of the dose curve; as a rule, active = well fitted curve in the direction sought with a large enough effect; inconclusive = small, poorly fitted or top-dose-only effect, or another doubt; inactive = no such curve, though single readings can be large; an effect the other way counts as inactive or inconclusive.

SMILES	MCF10A rereplic	SW480 rerep	KB-3-1 cytotox	ELG1 repair inh	KB-V1 cytotox
Cc1nn(-c2ccccc2)c(C)c1C(=O)OC/C(O)=C(\C#N)c1nc2ccccc2[nH]1	?	.	.	.	.
Clc1ccc(Cn2nc(-c3ccccc3)nc2-c2ccccc2)cc1	?	.	.	?	.
CCOC(=O)N1CCC(NC(=O)c2cc3c(-c4ccccc4F)nn(C)c3s2)CC1	?	.	?	13µM	.
Cc1cccc(NC(=O)COc2cccc3c2CCN(Cc2ccccc2)C3=O)c1C	.	.	.	?	9.2µM
CCCc1ccc2ccc3ccccc3c2n1	/	/	.	/	.
CC(=O)Nc1ccc(S(=O)(=O)NCC(=O)OCC(=O)N2CCN(c3ccccc3)CC2)cc1	?	.	.	.	.
O=C(NCCOc1ccccc1)c1ccccc1[N+](=O)[O-]	.	.	.	.	.
CCCCc1ccc2nc(NC(=O)OC)[nH]c2c1	?	0.13µM	/	/	/
O=C(COc1ccc2ccccc2c1)NCCn1ccc2ccccc21	.	.	.	.	.
Clc1ccc2ccc3cccnc3c2n1	.	.	.	.	.
Cc1ccc(C2=CC(c3ccc(N(C)C)cc3)n3nnnc3N2)cc1 (configuration not stated)	23µM	?	.	.	.
COc1cc(C2Nc3cc(C)c(C)cc3NC3=C2C(=O)CC(C)(C)C3)ccc1OC(C)=O (configuration not stated)	.	.	.	.	?
COc1cc(C2=NOC(C(=O)NCc3ccco3)C2)cc(OC)c1OC (configuration not stated)	?	?	.	.	2.9µM
Nc1nc(SCC(=O)Nc2ccc(Cl)cc2)[nH]c(=O)c1-c1ccccc1	.[9.22 µM]	.	.	.	.
Cc1ccc(C)c(C(=O)COC(=O)c2ccccc2N2C(=O)C3C4CCC(C4)C3C2=O)c1 (configuration not stated)	.	.	.	.	4.11µM
CC(C)CC(=O)N1CCN(S(=O)(=O)c2ccccc2)CC1	.	.	.	?	.
CCOC(=O)c1c(NC(=S)N2CCCCC2)sc2c1CCN(C(=O)OCC)C2	21µM	.	.	?	.
Cn1nnnc1SCCNCc1ccncc1	.	.	.	.	.
N#Cc1c(N)nc(SCc2ccncc2)c(C#N)c1-c1cccs1	?	?	.	5.17µM	.
CCOC(=O)c1sc2nc(CC(=O)OC)nc(NCCN3CCOCC3)c2c1C	.	.	?	?	3.66µM
c1ccc(N/N=C(\Cc2nc3ccccc3[nH]2)c2ccccc2)cc1	?	.	.	?	.
Cc1ccc(S(=O)(=O)Nc2c(C)n(C)n(-c3ccccc3)c2=O)c(C)c1	.	.	.	.	.
O=C(CCS(=O)(=O)c1ccccc1)Nc1ccc(N2CCN(Cc3ccccc3)CC2)cc1	?	.	.	.	?
CCC(C)[C@H](NC(=O)NC1CCN(Cc2ccccc2)CC1)C(=O)OC (some centres not stated)	.	.	.	.	.
Cc1cc(C)c(C(=O)CSc2n[nH]c(=O)n2C2CC2)cc1C	.	.	.	?	.
CCOC(=O)c1c(C)oc(=O)c(CC)c1O	/	/	.	/	.
CCOc1cc(C#N)c(NC(=O)c2ccco2)cc1OCC	?	9.2µM	6.5µM	?	?
Cc1cc(C)n(CC(=O)N2c3ccccc3Sc3ccccc32)n1	.	.[9.22 µM]	.	.	.
CSC1=NC(C)(C)C=C(/C=C/c2ccc(Cl)cc2)N1	16.4µM	0.651µM	.	.	?
